From PubChem
CCT modulator: High-Throughput Screening for Modulators of Cytosolic Chaperonin Activity; purified chaperonin ATPase assay, HTRF ADP detection, 30 min; activity change, % (test concentration not listed), hits read low; 360,000 compounds, 0.3% hits; AID 651819, 2012; in the data active means activity change below about -30%
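TRiC (40 or 20 nM final, by batch activity) in 30 mM Tris pH 7.4, 100 mM KCl, 5 mM MgCl2, 1 mM DTT was treated with compound at 76 uM single dose, then 10 uM ATP, 30 min at 37 °C. ADP was read by HTRF Transcreener.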
MmCpn inh: Inhibitors of TCP-1 ring complex (TRiC) of Methanococcus maripaludis (MmCpn): qHTS; purified Mm-Cpn ATPase, ADP Transcreener TR-FRET; Potency, µM (titrated, usually from 76.9 µM), hits mostly inhibitors; 330,000 compounds, 0.031% hits; AID 504842, 2011; further: nearly all actives have a fitted effect of over 80% in size
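Measured: ADP formation by purified Mm-CPN. Conditions: 25 nM protein, 10 uM ATP, Tris pH 7.4 with Mg2+, K+ and DTT, 37°C for 30 min. Detection: Transcreener HTRF after 30 min at room temperature.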
uPA surface inh: qHTS for Inhibitors of Cell Surface uPA Generation. Potency, µM (top dose mostly 38.3 µM), most hits filed as inhibitors. cell surface uPA generation assay, qHTS. AID 540303, 2011. 330,000 compounds, 0.31% hits; active means well fitted inhibition curve with a large enough effect; inconclusive means small, poorly fitted or top-dose-only effect; inactive means no such curve, though single readings can be large or run the other way; tested in mouse RAW 264.7 cells; further: nearly all actives have a fitted effect of over 55% in size
GLP1R ag: qHTS of GLP-1 Receptor Agonists; Glucagon-like peptide 1 receptor (Homo sapiens), P43220; HEK293 GLP-1R CRE-luciferase, luminescence, 4-6 h; cells express a hypersensitive GLP-1R form; Potency, µM (top dose mostly 45.6 µM), hits mostly activators; 380,000 compounds, 0.007% hits
Target sequence (P43220 whole entry, looked up): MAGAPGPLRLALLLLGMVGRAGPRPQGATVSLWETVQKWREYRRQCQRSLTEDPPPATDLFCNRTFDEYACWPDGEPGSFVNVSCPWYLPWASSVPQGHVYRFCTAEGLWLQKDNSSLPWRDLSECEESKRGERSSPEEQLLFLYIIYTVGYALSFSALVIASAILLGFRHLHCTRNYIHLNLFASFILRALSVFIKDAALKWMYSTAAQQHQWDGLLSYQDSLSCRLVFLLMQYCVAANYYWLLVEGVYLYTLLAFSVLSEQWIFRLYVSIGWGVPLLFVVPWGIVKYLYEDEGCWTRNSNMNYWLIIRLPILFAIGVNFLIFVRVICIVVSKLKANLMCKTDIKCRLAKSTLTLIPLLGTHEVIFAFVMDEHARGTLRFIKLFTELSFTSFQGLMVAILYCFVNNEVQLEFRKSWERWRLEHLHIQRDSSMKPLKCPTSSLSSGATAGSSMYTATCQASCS
GLP1R inv ag: qHTS of GLP-1 Receptor Inverse Agonists (Inhibition Mode); AID 624417, 2012; 410,000 compounds, 1.6% hits; HEK293 GLP-1R CRE-luciferase, luminescence, 24 h; GLP-1R form is constitutively active; Glucagon-like peptide 1 receptor (Homo sapiens), P43220; Potency, µM (highest dose often 38.3 µM), actives largely listed as inhibitors; further: nearly all actives have a fitted effect of over 55% in size
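Readout was luciferase luminescence, measured 12 min after detection reagent at room temperature. Beforehand, GLP-1R reporter HEK293 cells had sat 12 h, then received compounds for 24 hr at 37 deg C.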
HEK293 tox: qHTS of GLP-1 Receptor Inverse Agonists: Cytotox Screen; Potency, µM (series often up to 38.3 µM), usual class: inhibitors; HEK293 cAMP-luciferase reporter cells, luminescence, 24 h; 410,000 compounds, 0.13% hits; AID 624418, 2012;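 further: loss of luciferase light is scored as toxicity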
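Compound-treated cells are incubated 24 hr at 37 deg C under 5% CO2 after a 12 hour attachment period, then luciferase detection reagent is added and luminescence is measured following 12 min at room temperature; lowered signal indicates toxicity.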
Hits are given with their value. Most compounds without a hit are left out; they make up all but 2.2% or so of the library. Unless noted, the call rests on the fitted dose curve; in most records, active means well fitted curve in the direction sought with a large enough effect; inconclusive means small, poorly fitted or top-dose-only effect, or another doubt; inactive means no such curve, though single readings can be large; an effect the other way counts as inactive or inconclusive.

Results for COc1cccc(F)c1C(C[N+](=O)[O-])c1c(N)n(C)c(=O)n(C)c1=O (stereo not drawn) ?
CCT modulator: inactive; MmCpn inh: inactive; uPA surface inh: inconclusive; GLP1R ag: inactive; GLP1R inv ag: 3.2µM; HEK293 tox: inconclusive

How did COC(=O)/C=C1\N/C(=N\c2nc(C)cc(C)n2)N(c2ccccc2)C1=O do in these assays?
CCT modulator: -38; MmCpn inh: inactive; uPA surface inh: inactive; GLP1R ag: inactive; GLP1R inv ag: inactive; HEK293 tox: inactive

Results for CC(=NNc1ccc2ccccc2n1)c1ccccc1O ?
CCT modulator: inactive; uPA surface inh: inactive; GLP1R ag: inactive; GLP1R inv ag: 2.8µM; HEK293 tox: inconclusive

Results for COc1cccc(Cn2c(SCC(=O)N(C)c3ccccc3)nc3ccccc32)c1 ?
GLP1R inv ag: inconclusive; HEK293 tox: inactive

How did Cc1ccc(O)c(CN(C)Cc2cc(C)ccc2O)c1 do in these assays?
CCT modulator: inactive; uPA surface inh: inactive; GLP1R ag: inactive; GLP1R inv ag: 13µM; HEK293 tox: inactive

How did COc1ccc(NC(=O)C2Cc3cc(S(=O)(=O)N4CCCCC4)ccc3N2C(C)=O)cc1Cl (stereo not drawn) do in these assays?
CCT modulator: inactive; MmCpn inh: inactive; uPA surface inh: inactive; GLP1R ag: inactive; GLP1R inv ag: 10µM; HEK293 tox: inactive

Results for Cc1ccc(-c2csc(=Nc3ccccc3)n2Cc2ccc3c(c2)OCO3)cc1 ?
GLP1R inv ag: inactive; HEK293 tox: inactive

Results for CC(=Nc1ccc(C)cc1C)c1sc2ccccc2c1O ?
CCT modulator: inactive; MmCpn inh: inactive; uPA surface inh: inconclusive; GLP1R ag: inactive; GLP1R inv ag: inconclusive; HEK293 tox: inactive

Results for CN(c1nnc(NC(=O)Nc2ccccc2C(F)(F)F)s1)C1CCCCC1 ?
GLP1R inv ag: inconclusive; HEK293 tox: inactive

Results for C[n+]1c2n(c3ccccc31)N=C(c1ccc(Cl)cc1)CS2 ?
CCT modulator: inactive; MmCpn inh: inactive; uPA surface inh: inactive; GLP1R ag: inactive; GLP1R inv ag: inactive; HEK293 tox: inactive

How did CC(C)NCC#CCOc1ccc(Cl)cc1 do in these assays?
CCT modulator: inactive; MmCpn inh: inactive; uPA surface inh: inactive; GLP1R ag: inactive; GLP1R inv ag: inconclusive; HEK293 tox: inactive

Results for COc1ccc(NC(=O)C2CCN(c3cc(C)nc(-c4ccccc4)n3)CC2)cc1 ?
CCT modulator: -63.7; MmCpn inh: inactive; uPA surface inh: inactive; GLP1R ag: inactive; GLP1R inv ag: inconclusive; HEK293 tox: inconclusive

How did Cc1cccc(C2=NN(c3ccccc3)[C@@H](C(=O)N3CCOC3=O)[C@@H]2c2ccc(F)cc2)c1 do in these assays?
CCT modulator: inactive; MmCpn inh: 32µM; uPA surface inh: inactive; GLP1R ag: inactive; GLP1R inv ag: 13µM; HEK293 tox: inactive

What do the screens show for `CCOC(=O)c1ccc(NC(=O)Nc2ccc(F)cc2)cc1`?
CCT modulator: inactive; MmCpn inh: inactive; uPA surface inh: inactive; GLP1R ag: inactive; GLP1R inv ag: 4.47µM; HEK293 tox: inconclusive

What do the screens show for `Cc1noc(C)c1COc1ccccc1C(=O)N(C)CC(=O)Nc1ccc(Cl)c(Cl)c1`?
CCT modulator: inactive; MmCpn inh: inactive; uPA surface inh: inactive; GLP1R ag: inactive; GLP1R inv ag: 10µM; HEK293 tox: inactive

What do the screens show for `CC1Sc2n(c3ccccc3[n+]2C)N=C1c1ccccc1` (stereo not drawn)?
CCT modulator: -34; MmCpn inh: inactive; uPA surface inh: inactive; GLP1R ag: inactive; GLP1R inv ag: inactive; HEK293 tox: inactive

What do the screens show for `CCOC(=O)c1c(-c2ccccc2)oc2ccc(N(C(C)=O)S(=O)(=O)c3ccc(CC)cc3)cc12`?
GLP1R inv ag: inactive; HEK293 tox: inactive

Results for CCCCC(F)(F)[C@@]1(O)CC[C@H]2[C@H](CC(=O)[C@@H]2CCCCCCC(=O)O)O1 ?
GLP1R ag: inactive

What do the screens show for `COC(=O)c1ccc(NC(=O)Nc2ccc(F)cc2)cc1`?
CCT modulator: inactive; MmCpn inh: inactive; uPA surface inh: inactive; GLP1R ag: inactive; GLP1R inv ag: inconclusive; HEK293 tox: inactive

What do the screens show for `COc1ccc(Br)cc1CNC(=O)Cn1nc(C)n2c(cc3cc(F)ccc32)c1=O`?
GLP1R inv ag: inactive; HEK293 tox: inactive

How did COc1ccc(/C=C/C(=O)Nc2sc3c(c2C(N)=O)CCC(C)C3)cc1OC (stereo not drawn) do in these assays?
GLP1R ag: inactive; GLP1R inv ag: inactive; HEK293 tox: inactive

Results for CCN1CCN(c2ccc(N3CCN(S(=O)(=O)c4ccc(C)c([N+](=O)[O-])c4)CC3)nn2)CC1 ?
CCT modulator: inactive; MmCpn inh: inactive; uPA surface inh: inactive; GLP1R ag: inactive; GLP1R inv ag: 1.6µM; HEK293 tox: inactive

How did COc1cc(OC)c2c(-c3cccc(-c4ccc(OC(F)(F)F)cc4)c3)cc(=O)oc2c1 do in these assays?
CCT modulator: inactive; MmCpn inh: inactive; uPA surface inh: inactive; GLP1R ag: inactive; GLP1R inv ag: inactive; HEK293 tox: inactive

What do the screens show for `Cc1cccc2nc(-c3ccco3)c(Nc3ccc4c(c3)OCO4)n12`?
CCT modulator: inactive; MmCpn inh: inactive; uPA surface inh: inactive; GLP1R ag: inactive; GLP1R inv ag: 8.91µM; HEK293 tox: inactive

Results for Clc1ccc(-n2c(Cc3ccccc3)nnc2SCc2nc(-c3cccs3)no2)cc1 ?
GLP1R inv ag: inactive; HEK293 tox: inactive

How did O=C(CSc1n[nH]c(-c2ccccn2)n1)Nc1ccccc1 do in these assays?
CCT modulator: inactive; MmCpn inh: inactive; uPA surface inh: inactive; GLP1R ag: inactive; GLP1R inv ag: inactive; HEK293 tox: inactive

Results for Cc1c(NC(=O)c2ccc(-c3ccc(F)cc3)o2)cccc1-c1nc2ncccc2o1 ?
GLP1R inv ag: inactive; HEK293 tox: inactive

How did Cn1c(=O)c2c([nH]c(=S)n2Cc2ccc(Cl)cc2)n(C)c1=O do in these assays?
CCT modulator: -84; MmCpn inh: inactive; uPA surface inh: inactive; GLP1R ag: inactive; GLP1R inv ag: inactive; HEK293 tox: inactive

Results for Cc1ccc2nc(C)c(C(=O)NN=C3CCCCCC3)n2c1 ?
CCT modulator: inactive; MmCpn inh: inactive; uPA surface inh: 4.5µM; GLP1R ag: inactive; GLP1R inv ag: inconclusive; HEK293 tox: inconclusive

Results for COc1ccccc1N1CC(C(=O)OC(C)C(=O)N2CCCc3ccccc32)CC1=O (stereo not drawn) ?
CCT modulator: -60; MmCpn inh: inactive; uPA surface inh: inactive; GLP1R ag: inactive; GLP1R inv ag: inactive; HEK293 tox: inactive

How did Cn1c(=O)c2c(nc(CN3CCc4ccccc4C3)n2Cc2cccc(Cl)c2)n(C)c1=O do in these assays?
CCT modulator: inactive; MmCpn inh: inactive; uPA surface inh: 7.9µM; GLP1R ag: inactive; GLP1R inv ag: inconclusive; HEK293 tox: inactive

What do the screens show for `O=C(CSc1nc2c([nH]c3ccccc32)c(=O)n1-c1ccccc1)Nc1ccccc1C(F)(F)F`?
GLP1R inv ag: inactive; HEK293 tox: inactive
